# LGR2 antag = blocks bursicon-induced cAMP signaling via Drosophila LGR2; inhibition, % at 9.99 µM; AID 720647; HEK293 LGR2, CRE-luciferase, bursicon-stimulated, 4 h; actives 0.35% (n = 380,000);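 active means drop in luminescence signal, shown as inhibition above about 50% in the replicate tests, limit read from the data, passing the limit was not always enough; inconclusive means probably only some replicates passing the limit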;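 further: agonist challenge used bursicon conditioned medium at about half maximal strength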
# PAX8 inh HTS = lowers PAX8-driven luciferase in RMG-I cells; RMG-I TPO-luciferase reporter, SteadyGlo, 24 h; inhibition, % at 12.6 µM; actives 1.2% (n = 360,000); AID 652154;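 active means mean replicate inhibition at least 60% with every replicate also reaching 60%; inconclusive means only one of the two criteria is met; inactive means mean below 60% and not all replicates reaching 60%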;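 further: luciferase light reporting Pax8 driven TPO promoter activity; plate controls were median of neutral control wells for no effect and mitoxantrone controls for full effect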
# EWS-Fli block = inhibitors of EWS/Fli oncoprotein transcriptional activity | A673 NR0B1-luciferase reporter, viability-normalised | actives 0.67% (n = 350,000) | inhibition, % at 12.6 µM | AID 651661;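 active means mean inhibition of at least 50% after viability correction, with every replicate also passing that limit; inconclusive means mean reaches 50% but only one of two replicates passes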;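 further: firefly luciferase signal divided by Alamar Blue viability fluorescence both relative to DMSO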
# CFTR F508del cor = correctors of CFTR F508del function in bronchial epithelial cells | CFBE cells, YFP halide quenching; stimulated with forskolin plus potentiator P3; % fluorescence drop versus neutral controls | actives 0.36% (n = 350,000) | activity (quench increase), % at 7.58 µM;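 active means mean added fluorescence quench of at least 8% versus neutral control, with both replicates also reaching 8%; inconclusive means only one of the mean or replicate conditions met; inactive means mean below 8% and not both replicates reaching 8%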;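 further: cells transiently co-express mutant CFTR-F508del with the halide-sensitive YFP; corrector assay measuring rescue of mutant channel to the surface after 24 h compound exposure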
# An asterisk follows results filed as active; ? = inconclusive; . = no result given; ! = not active in a repeat. Shown are actives, neighbours in structure and some others; about 1.8% of the full set was active somewhere.
SMILES,LGR2 antag,PAX8 inh HTS,EWS-Fli block,CFTR F508del cor
C[C@@H]1CCCCO[C@H](CN(C)CC2CC2)[C@H](C)CN([C@@H](C)CO)C(=O)c2cc(NC(=O)Nc3ccc(C(F)(F)F)cc3)ccc2O1,14,28,76*,-3
Cc1cc(C(=O)CN2C(=O)C(=O)N(Cc3ccccc3)C2=O)c(C)n1Cc1ccc(F)cc1,0,38,0,-2
C=C1CCN([C@@H](Cc2ccccc2)C(=O)NC2CCN(Cc3ccccc3)CC2)S(=O)(=O)c2ccccc21,-7,-4,-11,-1
Cc1cc(OCC(O)CNC(C)c2ccccc2)ccc1C(C)C (configuration not stated),66*,-6,20,-11
COc1ccc(CN2C[C@H](C)[C@@H](CC(=O)NCc3ccccc3)C2=O)cc1,4,18,-29,1
CCn1nc(C(=O)OCC(=O)N(CC(C)C)c2c(N)n(Cc3ccccc3)c(=O)[nH]c2=O)c2ccccc2c1=O,-9,-4,0,1
CCC(C)Sc1cc(-c2nc3ccccn3c2NC2CCCCC2)ccc1OC (configuration not stated),53*!,34,30,0
COc1ccc(NC(=O)Nc2ccc3c(c2)CC(=O)N([C@H](C)CO)C[C@@H](C)[C@@H](CN(C)S(=O)(=O)c2ccc(OC)cc2)O3)cc1,-2,3,9,-1
C[C@@H]1CCCCO[C@H](CN(C)Cc2ccncc2)[C@H](C)CN([C@@H](C)CO)C(=O)c2cc(NC(=O)Nc3ccccc3)ccc2O1,-24,29,.,-2
CC(=O)c1c(C)n([O-])c2cc(F)c(F)cc2[n+]1=O,-4,35,63*,-1
C[C@@H]1CN([C@@H](C)CO)C(=O)c2cc(NC(=O)Nc3ccc(C(F)(F)F)cc3)ccc2O[C@H]1CN(C)C(=O)Nc1ccc(C(F)(F)F)cc1,15,92*,21,-5
Cc1ccc(C(=O)NN=CC(=O)c2ccccc2)c(C)c1,70*,-183,-8,-3
Cc1ccc(NC(=O)c2nc[nH]c2C(=O)Nc2ccccc2F)cc1,-28,-11,9,3
CCN(C(=O)c1cc2c(=O)[nH]c3ccc(C)cc3c2s1)c1ccccc1F,-14,-28,0,-2
C[C@H](O)C#Cc1ccc2c(c1)O[C@H](CN(C)C(=O)C1CCCCC1)[C@H](C)CN([C@@H](C)CO)S2(=O)=O,1,.,-9,4
CO[C@@H]1CN(C)C(=O)c2cc(NC(=O)c3nc4ccccc4s3)ccc2OC[C@H](C)N(Cc2cccnc2)C[C@@H]1C,5,45,-5,1
Cc1nn(-c2ccccc2)c(Cl)c1CN(C(=O)CCl)c1cccc2ccccc12,35,111*,38,.
Cc1cc(C)c(NC(=O)CS(=O)CC(=O)NCCCc2ccccc2)c(C)c1 (configuration not stated),-22,.,6,0
CC(C)(C)NC(=O)C(c1ccc(C#N)cc1)n1c(=O)c(-c2cc3ccccc3[nH]2)nc2ccccc21 (configuration not stated),-12,65*,17,-1
CCCC(=O)NC(c1cccs1)c1cc(Cl)c2cccnc2c1O (configuration not stated),4,50,2,0
C=C1C(=O)OC2/C=C(/C)CC/C=C(/C)CCC12 (configuration not stated),.,98*,2,6
CC(C)c1ccc(N(C)C(=O)Cc2c(C(=O)O)n(C)c3ccccc23)cc1,7,2,-6,-1
O=C(/C=C/c1ccncc1)c1ccc2c(c1)OCCO2,89*,-22,4,3
C[C@H]1CCCCO[C@@H](CN(C)Cc2ccccc2)[C@@H](C)CN([C@@H](C)CO)C(=O)c2cc(NC(=O)Nc3ccc(C(F)(F)F)cc3)ccc2O1,6,108*,24,3
COc1ccc(C(=O)O/N=C(\N)c2ccc(OC)c(OC)c2)cc1,-3,-84,-116,0
SMILES,LGR2 antag,PAX8 inh HTS,EWS-Fli block,CFTR F508del cor
c1csc(-c2nc(-c3ccc(-c4ccon4)s3)no2)c1,-9,-137,-11,3
CC(C)c1ccc(-n2cccc2/C=C2/C(=N)N3C=CSC3=NC2=O)cc1,53*,28,-7,0
O=S(=O)(c1ccccc1F)N1CC[C@@H]2[C@@H](CO)Nc3ccc(C4=CCCCC4)cc3[C@@H]21,-17,83*,-8,2
C[C@@H]1CN([C@@H](C)CO)C(=O)c2cc(NC(=O)Nc3ccc(F)cc3)ccc2O[C@@H]1CN(C)C(=O)Nc1cccc2ccccc12,2,75*,16,0
CN1CCN(Cc2nc3ccccc3c(=O)n2Cc2nc(-c3ccc4ccccc4c3)cs2)CC1,90*,17,40,-5
O=C(C[C@@H]1CC[C@@H]2[C@H](COC[C@@H](O)CN2Cc2ccc(Oc3ccccc3)cc2)O1)N1CCOCC1,1,0,3,-3
CCCCc1cc(=O)oc2cc(C)cc(OCC(=O)N3CCC(C(N)=O)CC3)c12,2,.,-2,0
Cc1ccc2[nH]c(C)c(/C=C/c3cc[n+](C)cc3)c2c1,9,78*,50,-1
N#Cc1c([N+](=O)[O-])cc([N+](=O)[O-])cc1S(=O)(=O)Cc1ccccc1,7,101*,?,-3
CCN(CC(=O)Nc1ccc(NC(C)=O)cc1)C(=O)C1(c2ccc(Cl)cc2)CCC1,9,79*,1,0
COc1ccc(NC(=O)Nc2nc3ccccc3s2)cc1,-36,-158,-115,1
Nc1cc2c3ccccc3ccc2c2ccccc12,86*,-143,-72,-1
CO[C@@H]1CN(C)C(=O)c2ccc(NC(=O)c3ccc(-c4ccccc4)cc3)cc2OC[C@@H](C)NC[C@@H]1C,0,16,16,-6
CCN(CC)CCCNC1=C(Cl)C(=O)c2ccccc2C1=O,77*,70*,65*,4
CCCCCCCC/C=C\CCCCCCCC(=O)O,.,-13,-3,-5
C[C@H](CO)N1C[C@H](C)[C@H](CN(C)CC2CC2)OCCCC[C@H](C)Oc2ccc(NC(=O)Nc3cccc4ccccc34)cc2C1=O,9,0,7,0
OCCC1CN(Cc2ccc(C(F)(F)F)cc2)CCN1Cc1ccccc1 (configuration not stated),-2,-13,1,5
CC(C)(C)C(=O)N1CCN(c2ccc(NC(=O)c3ccc([N+](=O)[O-])o3)cc2)CC1,5,101*,54*,-2
CCSc1nc(C)nc2sc(C)c(C)c12,8,5,0,1
c1ccc2nc3c(nc2c1)OCC1CCCCN31 (configuration not stated),-28,-71,-118,-3
CCOC(=O)c1ccc(N(CC(=O)NCC2CCCO2)C(=O)CCC(=O)Nc2cc(C)on2)cc1 (configuration not stated),-4,-16,2,0

# Bioassay records as filed in PubChem BioAssay.
